A selection: hits, their analogues and other compounds. The true share with any hit is near 2.7%.
14-3-3 Bad inh = inhibitors of 14-3-3 zeta/Bad binding, primary screen, biochemical, TR-FRET, bovine 14-3-3 zeta; TR-FRET 14-3-3zeta/Dy647-pBad peptide displacement, 1 h; inhibition, % at 21.7 µM; 220,000 compounds, 0.71% hits;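 active means inhibition above about 70%, limit read from the data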
Target sequence (P63103 whole entry, looked up): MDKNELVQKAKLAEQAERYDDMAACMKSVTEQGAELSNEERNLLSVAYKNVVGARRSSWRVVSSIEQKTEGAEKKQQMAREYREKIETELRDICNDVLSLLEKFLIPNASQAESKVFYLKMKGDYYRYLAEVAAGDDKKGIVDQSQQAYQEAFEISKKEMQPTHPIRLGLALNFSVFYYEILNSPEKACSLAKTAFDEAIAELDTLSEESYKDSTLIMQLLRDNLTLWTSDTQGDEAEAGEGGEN
Mcl1 Noxa PPI = Mcl-1/Noxa binding inhibitors, primary screen, biochemical, TR-FRET, 1536-well; 220,000 compounds, 1.5% hits; TR-FRET Mcl-1/Noxa peptide binding, 2 h; AID 1022, 2008; inhibition, % at 21.7 µM; Induced myeloid leukemia cell differentiation protein Mcl-1 (Homo sapiens), Q07820;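 active means compounds that cut the protein-peptide binding signal by more than 50% relative to plate controls in a single-dose test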;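 further: His-tagged Mcl-1 with rhodamine Noxa BH3 peptide and terbium anti-His antibody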
Target sequence (Q07820 whole entry, looked up): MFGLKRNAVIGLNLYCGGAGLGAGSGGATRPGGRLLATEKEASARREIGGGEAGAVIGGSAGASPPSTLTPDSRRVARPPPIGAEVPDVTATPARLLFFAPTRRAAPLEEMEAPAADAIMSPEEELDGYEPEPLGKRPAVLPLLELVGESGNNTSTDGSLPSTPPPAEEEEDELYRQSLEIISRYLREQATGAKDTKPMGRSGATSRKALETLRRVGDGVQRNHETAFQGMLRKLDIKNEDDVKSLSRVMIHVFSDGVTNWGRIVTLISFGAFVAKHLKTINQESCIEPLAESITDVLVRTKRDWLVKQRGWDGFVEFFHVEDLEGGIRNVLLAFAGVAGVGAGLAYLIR
Mcl1-Bid inh = Mcl-1/Bid binding inhibitors, primary screen, biochemical, TR-FRET, 1536-well; TR-FRET Mcl-1/Bid-Dy647 peptide binding; inhibition, % at 21.7 µM; 220,000 compounds, 0.97% hits;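 active means compounds that cut the binding signal by more than half at the single screening dose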;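 further: His-tagged Mcl-1 with europium anti-His antibody binding Bid BH3 peptide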
Pf gamet viab = late stage P. falciparum gametocyte viability inhibitors, primary screen, ATP luminescence, HTS. 150,000 compounds, 0.065% hits. P. falciparum stage V gametocytes, 24 h. inhibition, % at 10.9 µM. AID 743093, 2013;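 active means inhibition above the mean plus 3 SD of compounds within the control limits, set per campaign, cut at about 38% in these data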
Mcl-1 Bim block = inhibitors of Bim peptide binding to Mcl-1, primary screen, biochemical, bead-based flow cytometry, multiplex; Bim peptide-Mcl-1 binding; inhibition, % at 10 µM; Induced myeloid leukemia cell differentiation protein Mcl-1 (Homo sapiens), Q07820; 190,000 compounds, 0.1% hits; in the data active means inhibition above about 40%
eIF4E-4G inh = eIF4E–eIF4G protein interaction inhibitors, primary screen, biochemical, uHTS, TR-FRET, eIF4GI fragment. inhibition, % at 21.7 µM. TR-FRET eIF4E-eIF4GI(517-606) binding, 2 h. 220,000 compounds, 0.37% hits;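 active means inhibition above about 30%, limit read from the data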
Large screens that a line does not name were inactive; [ ] = remark or other dose.

COc1cccc(-c2ccc(=O)n(CC(=O)Nc3ccc(S(=O)(=O)NCC(C)C)cc3)n2)c1	none
COc1cc(N=c2ssnc2Cl)cc(OC)c1	eIF4E-4G inh 63.1 (no result: Mcl1 Noxa PPI, Pf gamet viab)
CN(CC(=O)Nn1cnnc1)S(=O)(=O)c1ccccc1	14-3-3 Bad inh 73 (no result: Pf gamet viab)
O=S(=O)(c1cccs1)N1CCN(S(=O)(=O)c2cccs2)CC1	none
O=C(N/N=C/c1c[nH]c2ccc(Br)cc12)C1CC1	none (no result: Mcl-1 Bim block)
CCNCc1nc2cc(Cl)ccc2c(=O)[nH]1	none
O=C(/C=C/c1ccco1)c1ccc(O)cc1	none (no result: Pf gamet viab)
Clc1ccccc1/C=C/C=N/Nc1nc(N2CCOCC2)nc(N2CCOCC2)n1	none
CC(=O)Nc1cc(C(F)(F)F)ccc1N1CCOCC1	none (no result: Pf gamet viab)
O=C(Nc1cc(C(F)(F)F)ccc1N1CCOCC1)c1ccccc1F	14-3-3 Bad inh 72.8 (no result: Pf gamet viab)
CCCCNC(=O)c1c(N)n(/N=C/c2ccccn2)c2nc3ccccc3nc12	14-3-3 Bad inh 81.1 (no result: Pf gamet viab)
CCSc1ncc(Cl)c(C(=O)Nc2sc3c(c2C(=O)NCc2cccnc2)CCCC3)n1	Mcl1-Bid inh 59, Mcl-1 Bim block 44 (no result: Pf gamet viab)
CC1=CC(=O)c2ccccc2C1=O	none (no result: Pf gamet viab)
Cc1c(NC(=S)Nc2cccc(Cl)c2)c(=O)n(-c2ccccc2)n1C	none
O=C(Cc1ccccn1)Nc1ccccc1	14-3-3 Bad inh 73[fluorescence artefact?]
N#C/C(=C\c1ccccc1)C(=O)OCC(=O)N1CCCC1	none
S=C(Nc1ccc2[nH]ccc2c1)NC1CCCCC1	none (no result: Mcl-1 Bim block)
O=C(/C=C/c1ccco1)Nc1ccc2nn(-c3ccccc3)nc2c1	Mcl1 Noxa PPI 78.4
Cc1cc(C)c(C)c(S(=O)(=O)N2CCN(CC(=O)NC(=O)NCc3ccccc3)CC2)c1C	Mcl-1 Bim block 61
O=C(Nc1cc(C(F)(F)F)ccc1N1CCOCC1)c1cccc(F)c1	none (no result: Pf gamet viab)
Cc1ccccc1CNC(=O)c1ccccc1	none (no result: Pf gamet viab)
COc1ccc(/C=C2\SC(=O)NC2=S)cc1OC	Mcl1 Noxa PPI 64
Cc1ccc2nc(N3CCOCC3)c(C=O)c(=O)n2c1	none
CC(C)c1ccc(S(=O)(=O)N2CCN(CCC(=O)Nc3ccc(N(C)C)cc3)CC2)cc1	Mcl1 Noxa PPI 72
CC(/C=N/n1c(-c2ccc(Cl)cc2)n[nH]c1=S)=C\c1ccco1	Mcl1 Noxa PPI 64
COc1ccc(C2=NOC(Cn3nc(C(=O)NCc4ccco4)cc3-c3ccccc3)C2)cc1 (configuration not stated)	none (no result: 14-3-3 Bad inh, Mcl1 Noxa PPI, Mcl1-Bid inh, Mcl-1 Bim block, eIF4E-4G inh)
CC1(C)Cc2c(sc3[nH]c(=S)n(Cc4ccco4)c(=O)c23)CO1	none (no result: Pf gamet viab)
O=C(Cc1c(Cl)cccc1Cl)OCC(=O)N1CCc2ccccc2C1	Mcl1-Bid inh 78
COCCn1nnnc1CN1CCC(C)CC1	none (no result: Pf gamet viab)
CCOC(=O)C1CCCN(c2ccc(NC(=O)c3snc4c(=O)[nH]cnc34)cc2)C1 (configuration not stated)	Mcl1 Noxa PPI 63.4
COc1ccc(N2CCN(C(c3cccc(OC)c3OC)c3nnnn3C3CCCC3)CC2)cc1 (configuration not stated)	14-3-3 Bad inh 77.1
Cc1cc(NC(=O)Cc2c(F)cccc2Cl)no1	none (no result: Pf gamet viab)
O=C(CCCN1C(=O)/C(=C\c2cccc(Br)c2)SC1=S)Nc1cccnc1	Mcl1-Bid inh 59.4
CN(C)c1ccc(C(c2nnnn2C(C)(C)C)N2CCc3ccccc3C2)cc1 (configuration not stated)	Mcl1 Noxa PPI 68 (no result: Pf gamet viab)
O=S(=O)(c1ccccc1)N1CCN(Cc2ccccc2C(F)(F)F)CC1	14-3-3 Bad inh 78.8, Mcl1-Bid inh 82.8 (no result: Pf gamet viab)
CC1=CN2C(=N)/C(=C/c3ccc([N+](=O)[O-])o3)C(=O)N=C2S1	Mcl1 Noxa PPI 64.7
CN1CCN(c2ncnc3c2[nH]c2ccc(F)cc23)CC1	none (no result: Pf gamet viab)
Cc1cc2nc(-c3ccc(SCC(=O)N4CCN(C(=O)c5ccco5)CC4)nc3)[nH]c2cc1C	Mcl1 Noxa PPI 71
CCCCn1nc2cc(C(=O)NCc3cc(C(F)(F)F)cc(C(F)(F)F)c3)ccc2c1OC	none (no result: 14-3-3 Bad inh, Pf gamet viab, eIF4E-4G inh)
Cc1cc(C(=O)OCC(=O)c2ccc3c(c2)NC(=O)CO3)c2ccccc2n1	Mcl1-Bid inh 63 (no result: Pf gamet viab)
CN(C)S(=O)(=O)c1cccc(-c2nn(-c3ccccc3)cc2/C=C2\SC(=S)NC2=O)c1	Mcl1 Noxa PPI 108, Mcl1-Bid inh 88
COc1ccc(NC(=O)c2cc(C3CC3)on2)c(OC)c1	Mcl1-Bid inh 85 (no result: Pf gamet viab)
CC(NS(=O)(=O)c1cccc(Cl)c1)C(=O)N(C)C1CCN(C)CC1 (configuration not stated)	Mcl1 Noxa PPI 53
O=C(O)C1CC(c2ccccc2F)=NO1 (configuration not stated)	eIF4E-4G inh 48 (no result: Pf gamet viab)
CCCOC(=O)c1ccc(OCC(O)CN2CCN(C(=O)c3ccccc3)CC2)cc1 (configuration not stated)	eIF4E-4G inh 34 (no result: Pf gamet viab)
Nc1cc2c(cc1[N+](=O)[O-])OCO2	Mcl1 Noxa PPI 79
O=C(Nc1ccccc1)c1snc2c(=O)[nH]cnc12	none (no result: Pf gamet viab)
CC(C)(C)C1=CC=C(C(C)(C)C)C(=O)C1=O	Mcl1 Noxa PPI 89 (no result: Pf gamet viab, Mcl-1 Bim block)
COc1cc(C(C)=O)ccc1OCC(=O)NCC1(N2CCCCC2)CCCCC1	none
COC(=O)c1ccccc1NC(=O)c1cc(C2CC2)on1	none (no result: Pf gamet viab)
COc1ccc(N2CCN(C(c3ccccc3OC)c3nnnn3C3CCCC3)CC2)cc1 (configuration not stated)	none
CCCn1nnc(NC(=O)/C=C/c2cc(Br)ccc2OC)n1	none
COc1ccc(CN2C(=O)c3cccnc3C2Nc2cc(Cl)c(OC)cc2OC)cc1 (configuration not stated)	14-3-3 Bad inh 92.2, Mcl1-Bid inh 90.3
O=[N+]([O-])c1ccc(CN2CCN(Cc3c[nH]c4ccccc34)CC2)cc1	none
O=C(NC1=C(NC2CCS(=O)(=O)C2)C(=O)c2ccccc2C1=O)c1ccccc1 (configuration not stated)	Mcl1 Noxa PPI 70.3
COc1cc2c(cc1OC)CN(C(=S)Nc1ccc(C)cc1C)CC2	Pf gamet viab 48
O=C(Cc1csc(N2CCOCC2)n1)N/N=C/c1ccc(Cl)cc1Cl	none
COC(=O)c1nc2ccccn2c1F	none (no result: Pf gamet viab)
